In PubChem BioAssay (NCI):
About 79,000 compounds went through this panel and 15% of them were active in at least one assay; those are over-represented in the sample as a whole. A number with no mark means an inactive call. The source made the active and inactive calls. Cut-off read from the data, not from the text of the source: active = growth inhibition above about 70%; inactive = the rest. Where a SMILES comes first, the peptide text is derived from it. The star is where a group is joined. Boc = CC(C)(C)OC(=O)*; Bn = c1ccc(C*)cc1

Columns and labels:
[1] = NCI Yeast Anticancer Drug Screen. Data for the rad50 strain (AID 155);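 note: 0% = growth of vehicle-only cultures of the same strain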; conditions: S. cerevisiae rad50 strain growth inhibition; at 50.0 µM; hits give high values
Method in brief: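 Genetically altered yeast (DNA repair pathway); compound treatment; growth inhibition vs vehicle ctrl.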

[2] = NCI Yeast Anticancer Drug Screen. Data for the mec2-1 strain (AID 157); conditions: S. cerevisiae mec2-1 strain, at 50.0 µM, hits give high values
Method in brief: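 mec2-1 yeast strain, carrying an alteration in DNA damage repair or cell cycle control, was exposed to compounds; growth inhibition was measured relative to vehicle-treated controls.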

[3] = NCI Yeast Anticancer Drug Screen. Data for the sgs1 mgt1 strain (AID 161);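 note: 0% = growth of cultures given vehicle only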; conditions: S. cerevisiae sgs1 mgt1 strain, at 50.0 µM, hits give high values
Method in brief: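 Growth of a repair-deficient yeast mutant was monitored after compound treatment and expressed as inhibition relative to vehicle-treated cultures.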

[4] = NCI Yeast Anticancer Drug Screen. Data for the cln2 rad14 strain (AID 165);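 note: 0% = growth equal to vehicle treated cultures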; conditions: S. cerevisiae cln2 rad14 strain, at 50.0 µM, hits give high values
Method in brief: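 Yeast carrying cln2 and rad14 alterations (cell cycle control and DNA damage repair) were exposed to compounds. Growth inhibition was measured against vehicle-treated controls.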

[5] = NCI Yeast Anticancer Drug Screen. Data for the bub3 strain (AID 167); conditions: S. cerevisiae bub3 mutant strain, at 50.0 µM, hits give high values
Method in brief: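 Yeast carrying a defined mutation is treated with each compound, and growth is compared with that of vehicle-exposed cells to give inhibition.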

[6] = NCI Yeast Anticancer Drug Screen. Data for the mlh1 rad18 strain (AID 175); conditions: S. cerevisiae mlh1 rad18 strain growth inhibition; at 50.0 µM; hits give high values
Method in brief: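 Growth inhibition of the yeast strain was measured after compound exposure and expressed relative to vehicle-treated controls. The strain carries defined defects in DNA damage repair.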

Clc1ccc(CSc2ccc3nncc(SCc4ccc(Cl)cc4Cl)c3c2)c(Cl)c1
growth inhibition [1]: 36%
growth inhibition [2]: 5.8%
growth inhibition [3]: 15.1%
growth inhibition [4]: 36.8%
growth inhibition [5]: 15.1%
growth inhibition [6]: 17.6%

COC(=O)C(C)OC(=O)OCC(C)C (stereo not drawn)
growth inhibition [1]: -11.1%
growth inhibition [2]: -1.9%
growth inhibition [3]: 0.15%
growth inhibition [4]: -2.95%
growth inhibition [5]: -2.95%
growth inhibition [6]: -11.8%

O=C(Nc1ccc(Cl)c(Cl)c1)Nc1cccc2nsnc12
growth inhibition [1]: 4.45%
growth inhibition [2]: 7.35%
growth inhibition [3]: -2.7%
growth inhibition [4]: 13.2%
growth inhibition [5]: -1.5%
growth inhibition [6]: 26.2%

C(=C\c1cc(-c2cc(/C=C/c3ccccc3)[nH]n2)n[nH]1)/c1ccccc1
growth inhibition [1]: 6.15%
growth inhibition [2]: 9.1%
growth inhibition [3]: -14.3%
growth inhibition [4]: 13.2%
growth inhibition [5]: -8%
growth inhibition [6]: 44.4%

COC(=O)C(CC(C)C)NC(=O)CNC(=O)C(Cc1ccc(OCc2ccccc2)cc1)NC(=O)C(COCc1ccccc1)NC(=O)OC(C)(C)C (stereo not drawn) (Boc-S(Bn)Y(Bn)GL-OMe; configuration not given here)
growth inhibition [1]: -26.8%
growth inhibition [2]: -22.6%
growth inhibition [3]: -23.8%
growth inhibition [4]: 11.8%
growth inhibition [5]: 2.65%
growth inhibition [6]: -10.5%

CN(C)C(=O)/N=C1\SC(=Nc2ccccc2)C(=Nc2ccccc2)N1c1ccc([N+](=O)[O-])cc1
growth inhibition [1]: -1.65%
growth inhibition [2]: 5.5%
growth inhibition [3]: -1.7%
growth inhibition [4]: 27.2%
growth inhibition [5]: 16.4%
growth inhibition [6]: -12.3%

N#CC(NNC(=O)c1ccccc1O)c1ccccc1 (stereo not drawn)
growth inhibition [1]: 16.1%
growth inhibition [2]: 0.5%
growth inhibition [3]: 9.85%
growth inhibition [4]: -8.7%
growth inhibition [5]: 35.9%
growth inhibition [6]: 3.75%

CCOC(=O)C(=CNc1ccc(NC2=NCC(C)S2)cc1)C(=O)OCC (stereo not drawn)
growth inhibition [1]: -0.05%
growth inhibition [2]: 0.35%
growth inhibition [3]: -20.4%
growth inhibition [4]: -7.9%
growth inhibition [5]: -35.8%
growth inhibition [6]: -47%

CC(C)CC(NC(=O)C(O)C(N)Cc1ccccc1)C(=O)O (stereo not drawn)
growth inhibition [1]: 56.5%
growth inhibition [2]: 26.6%
growth inhibition [3]: 60.4%
growth inhibition [4]: 47.8%
growth inhibition [5]: 36%
growth inhibition [6]: -21.7%

O=C(c1ccccc1)C(c1ccccc1)S(=O)(=O)N1CCOCC1 (stereo not drawn)
growth inhibition [1]: 1.3%
growth inhibition [2]: 13.3%
growth inhibition [3]: 2.85%
growth inhibition [4]: -13.1%
growth inhibition [5]: -11.6%
growth inhibition [6]: -7.65%

CC#CCC1CCC(OCC)=CC1=O (stereo not drawn)
growth inhibition [1]: 10.4%
growth inhibition [2]: 9.25%
growth inhibition [3]: 12.2%
growth inhibition [4]: -20%
growth inhibition [5]: 5.9%
growth inhibition [6]: 17.1%

Cc1cccc2nc(-c3ccccn3)n(CCc3ccccn3)c12
growth inhibition [1]: -5.2%
growth inhibition [2]: 5.35%
growth inhibition [3]: 1.65%
growth inhibition [4]: -18.5%
growth inhibition [5]: -8.2%
growth inhibition [6]: 17.2%

CC(=O)/C(=C/N1CCNC1=S)C(=O)Nc1ccc(Cl)cc1
growth inhibition [1]: -34.5%
growth inhibition [2]: -24%
growth inhibition [3]: -39.6%
growth inhibition [4]: 0.2%
growth inhibition [5]: -39.2%
growth inhibition [6]: -26.3%

CC1=C(C(=O)Nc2ccccc2)C(c2ccc(C3C(C(=O)Nc4ccccc4)=C(C)NC(C)=C3C(=O)Nc3ccccc3)cc2)C(C(=O)Nc2ccccc2)=C(C)N1
growth inhibition [1]: 70% (active)
growth inhibition [2]: 71.6% (active)
growth inhibition [3]: 53%
growth inhibition [4]: 41.5%
growth inhibition [5]: 82.5% (active)
growth inhibition [6]: 84.8% (active)

CC1(C)OC(=O)c2c(cc(N3CCOCC3)oc2=O)O1
growth inhibition [1]: 3.35%
growth inhibition [2]: -2.9%
growth inhibition [3]: 1.35%
growth inhibition [4]: 9.55%
growth inhibition [5]: 11.1%
growth inhibition [6]: -1.25%

CCCCCCCCCCCCCCCC(=O)Oc1ccc(C(=S)N2CCOCC2)cc1
growth inhibition [1]: 20.8%
growth inhibition [2]: 1.25%
growth inhibition [3]: 2.4%
growth inhibition [4]: 2.9%
growth inhibition [5]: 5.05%
growth inhibition [6]: 13.9%

CN1C(=O)C(Cc2cnc[nH]2)NC1=S (stereo not drawn)
growth inhibition [1]: 11.5%
growth inhibition [2]: 25.1%
growth inhibition [3]: 22.6%
growth inhibition [4]: -7.5%
growth inhibition [5]: 10.7%
growth inhibition [6]: 1.1%

O=C(O)CCC(=O)NNC(=O)CCC(=O)O
growth inhibition [1]: 16.2%
growth inhibition [2]: -2.45%
growth inhibition [3]: 4.15%
growth inhibition [4]: -8.45%
growth inhibition [5]: 14.3%
growth inhibition [6]: -22.4%

O=C(O)c1c(Cl)c(Cl)c(Cl)c(Cl)c1C(=O)Nc1ccccc1F
growth inhibition [1]: -3.8%
growth inhibition [2]: -19.2%
growth inhibition [3]: 14.3%
growth inhibition [4]: -118%
growth inhibition [5]: 1.5%
growth inhibition [6]: 0.6%

CC(CS)CS
growth inhibition [1]: 6.85%
growth inhibition [2]: -0.5%
growth inhibition [3]: 6.95%
growth inhibition [4]: -8.75%
growth inhibition [5]: -0.8%
growth inhibition [6]: 37%

CC1OC(OC2CCc3c(O)c4c(c(O)c3C2)C(=O)c2ccccc2C4=O)CC(N)C1O (stereo not drawn)
growth inhibition [1]: 5.25%
growth inhibition [2]: 8.9%
growth inhibition [3]: 5.85%
growth inhibition [4]: 14.8%
growth inhibition [5]: -1.85%
growth inhibition [6]: -2.15%

CCC/C=C/C=C/C1CC(O)C(O)C(=O)C1CO (stereo not drawn)
growth inhibition [1]: 5.25%
growth inhibition [2]: -29.6%
growth inhibition [3]: 17.1%
growth inhibition [4]: 7.9%
growth inhibition [5]: 1.9%
growth inhibition [6]: -0.7%

CC1=C(C(=O)NN)CC/C1=N\N
growth inhibition [1]: -25.4%
growth inhibition [2]: -18.8%
growth inhibition [3]: -11.5%
growth inhibition [4]: -10.6%
growth inhibition [5]: -9.3%
growth inhibition [6]: -10.6%

CC(=O)NCCNC(=O)c1ccc(C)c(OCc2ccccc2)c1[N+](=O)[O-]
growth inhibition [1]: 7%
growth inhibition [2]: 11.7%
growth inhibition [3]: -1%
growth inhibition [4]: -26.2%
growth inhibition [5]: -1.6%
growth inhibition [6]: 4.45%

O=S(/N=C/c1ccccc1)c1ccc(Cl)cc1 (stereo not drawn)
growth inhibition [1]: -7.6%
growth inhibition [2]: 4.5%
growth inhibition [3]: 12.4%
growth inhibition [4]: 13.9%
growth inhibition [5]: 9.4%
growth inhibition [6]: 13%

O=C1C[C@@]23CCC4(CC2=CCC[C@H]3O1)OCCO4
growth inhibition [1]: -16.9%
growth inhibition [2]: -19.6%
growth inhibition [3]: 3.2%
growth inhibition [4]: 14.7%
growth inhibition [5]: 17.5%
growth inhibition [6]: -12.3%

O=C(C#Cc1ccccc1)[O][Sn]([c]1ccccc1)([c]1ccccc1)[c]1ccccc1
growth inhibition [1]: 99% (active)
growth inhibition [2]: 99.2% (active)
growth inhibition [3]: 99.4% (active)
growth inhibition [4]: 99.2% (active)
growth inhibition [5]: 99.1% (active)
growth inhibition [6]: 99.2% (active)

Cc1ccc(-c2c3c(n(C4OC(CO)C(O)C(O)C4O)c(=S)c2C#N)CC(C)(C)CC3=O)cc1 (stereo not drawn)
growth inhibition [1]: 23.5%
growth inhibition [2]: 13.7%
growth inhibition [3]: -4.45%
growth inhibition [4]: -8.95%
growth inhibition [5]: 9.15%
growth inhibition [6]: 11.8%

N#C/C(=C\c1c(S(=O)(=O)O)sc2ccccc12)C(N)=O (tested in a mixture with another compound)
growth inhibition [1]: 30.3%
growth inhibition [2]: 10.1%
growth inhibition [3]: 17.1%
growth inhibition [4]: 25.3%
growth inhibition [5]: -0.9%
growth inhibition [6]: 21.8%

O=C(O)c1nccc2c(O)cccc12
growth inhibition [1]: -5.75%
growth inhibition [2]: -4.45%
growth inhibition [3]: -16.1%
growth inhibition [4]: -19.6%
growth inhibition [5]: -23.9%
growth inhibition [6]: 3.3%

CCOc1c(N=Nc2ccc(Cl)cc2)c(C)nn1C(N)=S
growth inhibition [1]: -19.2%
growth inhibition [2]: 16.2%
growth inhibition [3]: 12.2%
growth inhibition [4]: -12.6%
growth inhibition [5]: 36.4%
growth inhibition [6]: 44.5%

O=C(O)CCCCCCc1ccc2ccccc2n1
growth inhibition [1]: 16.8%
growth inhibition [2]: 13.8%
growth inhibition [3]: 16.5%
growth inhibition [4]: 10%
growth inhibition [5]: 7.05%
growth inhibition [6]: -3.55%

SCCc1ccccc1
growth inhibition [1]: -8.85%
growth inhibition [2]: -35.1%
growth inhibition [3]: -8.9%
growth inhibition [4]: -14%
growth inhibition [5]: 11.9%
growth inhibition [6]: -3.15%

Cc1c2occc2cc2c1oc(=O)c1cnccc12
growth inhibition [1]: 0.95%
growth inhibition [2]: -0.15%
growth inhibition [3]: 1.85%
growth inhibition [4]: 21.2%
growth inhibition [5]: -4.95%
growth inhibition [6]: 14.9%

O=C1C=C(Nc2nc(C(=O)O)cc(=O)[nH]2)c2ccccc2C1=O
growth inhibition [1]: 8.7%
growth inhibition [2]: -15.2%
growth inhibition [3]: -29.3%
growth inhibition [4]: 15.9%
growth inhibition [5]: -25.6%
growth inhibition [6]: -24.6%

CC(=O)/C(=C/N1CCNC1=S)C(=O)Nc1ccc([N+](=O)[O-])cc1
growth inhibition [1]: -0.1%
growth inhibition [2]: -4.5%
growth inhibition [3]: -28.1%
growth inhibition [4]: -33%
growth inhibition [5]: -12.9%
growth inhibition [6]: 5.6%

CCNC(C(=O)O)C1CCCCC1 (stereo not drawn)
growth inhibition [1]: -6.45%
growth inhibition [2]: -2.95%
growth inhibition [3]: -1.65%
growth inhibition [4]: 8.5%
growth inhibition [5]: -0.8%
growth inhibition [6]: -1.25%

NC(=O)c1cn[nH]c1N
growth inhibition [1]: 4.05%
growth inhibition [2]: 6.2%
growth inhibition [3]: 14.2%
growth inhibition [4]: -29.6%
growth inhibition [5]: -3.4%
growth inhibition [6]: 0.55%
